In the antibiotic and cytotoxicity screens of Wong et al. (2023):
The campaign covered roughly 39,000 compounds. About 1,500 (3.8%) were called active. For the sample, actives were picked, then their nearest neighbours and some compounds at random.

System: HSkMC (human skeletal muscle cells)
Experiment: cytotoxicity call (relative viability < 0.9)
Details: 10 µM

Row | Structure (SMILES) | cytotoxicity call
1 | C=C1C=[N+]([O-])N(c2ccc(C(=O)O)cc2)N1 | inactive
2 | C/C=C/C(=O)N1CCC=CC1=O | inactive
3 | C[C@@H]1CN([C@H](C)CO)C(=O)c2cccc(NS(=O)(=O)c3cccs3)c2O[C@H]1CN(C)C(=O)Nc1cccc2ccccc12 | active
4 | COC(CN(C)C(=O)c1cn(C)c2ccc(S(=O)(=O)N3CCOCC3)cc2c1=O)OC | inactive
5 | C[C@H]1CN([C@@H](C)CO)C(=O)c2cc(NC(=O)Cc3cn(C)c4ccccc34)ccc2O[C@H]1CN(C)Cc1ccc(Oc2ccccc2)cc1 | inactive
6 | COc1ccccc1C#Cc1ccc2c(c1)O[C@H](CN(C)Cc1cccnc1)[C@H](C)CN([C@H](C)CO)S2(=O)=O | inactive
7 | O=C(C[C@H]1C[C@@H]2c3cc(NC(=O)c4ccc5c(c4)OCO5)ccc3O[C@@H]2[C@@H](CO)O1)NCc1ccc(Oc2ccccc2)cc1 | inactive
8 | C[C@@H]1CN([C@H](C)CO)C(=O)c2cccc(NC(=O)c3ccc(-c4nccs4)cc3)c2O[C@H]1CN(C)Cc1ccc(C(F)(F)F)cc1 | active
9 | Cc1noc(C)c1S(=O)(=O)N(C)C[C@H]1OCc2cnnn2CCCC(=O)N([C@H](C)CO)C[C@H]1C | inactive
10 | CN1CCC2(CC1)CN(C(=O)CNC(N)=O)CCCN2C | inactive
11 | C[C@@H]1CN([C@H](C)CO)C(=O)c2cc(NC(=O)Nc3ccc(F)cc3)ccc2O[C@@H]1CN(C)C(=O)Nc1cccc2ccccc12 | active
12 | C[C@@H]1CCCCO[C@@H](CN(C)Cc2ccc(Cl)c(Cl)c2)[C@@H](C)CN([C@@H](C)CO)C(=O)c2cc(NC(=O)CCC(F)(F)F)ccc2O1 | inactive
13 | O=C(CCC(=O)N1CCOCC1)Nc1c(F)c(F)nc(N2CCOCC2)c1F | inactive
14 | C[C@@H]1CCCCO[C@@H](CN(C)C(=O)C2CCCCC2)[C@H](C)CN([C@H](C)CO)C(=O)c2cc(NC(=O)Nc3ccc(C(F)(F)F)cc3)ccc2O1 | inactive
15 | C[C@H](CO)N1C[C@H](C)[C@@H](CN(C)Cc2ccc(C(F)(F)F)cc2)Oc2ccc(NC(=O)C3CCCCC3)cc2CC1=O | inactive
16 | C[C@H](CO)N1C[C@H](C)[C@H](CN(C)Cc2ccc(C(F)(F)F)cc2)Oc2c(NC(=O)Nc3ccccc3)cccc2C1=O | inactive
17 | C[C@@H]1CCCCO[C@@H](CN(C)Cc2ccccc2)[C@H](C)CN([C@@H](C)CO)C(=O)c2cc(NC(=O)Nc3cccc4ccccc34)ccc2O1 | inactive
18 | COc1ccc(S(=O)(=O)Nc2ccc3c(c2)CC(=O)N([C@@H](C)CO)C[C@H](C)[C@H](CN(C)Cc2ccc(Oc4ccccc4)cc2)O3)cc1 | active
19 | COC1CC(OC2C(C)OC(OC3C(C)=CCC4CC(CC5(C=CC(C)C(C6CCCCC6)O5)O4)OC(=O)C4C=C(C)C(O)C5OCC(=CC=CC3C)C45O)CC2OC)OC(C)C1O (configuration not stated) | inactive
20 | C[C@@H]1CN([C@H](C)CO)C(=O)Cc2cc(NC(=O)Nc3ccccc3)ccc2O[C@@H]1CN(C)Cc1ccc(Oc2ccccc2)cc1 | active
21 | Cc1cc(-c2ccc(NN=C3C=Cc4c(S(=O)(=O)O)cc(S(=O)(=O)O)c(N)c4C3=O)c(C)c2)ccc1NN=C1C=Cc2c(S(=O)(=O)O)cc(S(=O)(=O)O)c(N)c2C1=O | inactive

Row | Structure (SMILES) | cytotoxicity call
22 | O=C(O)[C@]1(O)C[C@@H](O)[C@@H](O)[C@H](O)C1 | inactive
23 | C[C@H]1CN([C@@H](C)CO)C(=O)CCCn2cc(nn2)CO[C@@H]1CN(C)C(=O)c1ccc(N2CCN(C)CC2)cc1 | inactive
24 | CN1C(=O)c2cc(NC(=O)Cc3cccs3)ccc2OC[C@H]2O[C@H](CC(=O)NCCCN3CCOCC3)CC[C@@H]21 | inactive
25 | C[C@H]1CN([C@@H](C)CO)C(=O)c2cccc(NC(=O)Nc3ccccc3)c2O[C@H]1CN(C)Cc1ccc(-c2ccccc2)cc1 | inactive
26 | OC[C@H]1CC[C@@H]2O[C@H](CCc3ccc(C#Cc4ccccc4)cc3)[C@H](n3cc(-c4ccccc4)nn3)C[C@@H]2O1 | active
27 | C[C@H](CO)N1C[C@H](C)[C@H](CN(C)Cc2ccc(C(=O)Nc3ccccc3N)cc2)OCc2cn(nn2)CCCC1=O | inactive
28 | COc1c(-c2coc3cc4c(cc3c2=O)CC(O)C(C)(C)O4)ccc2c1C=CC(C)(C)O2 (configuration not stated) | active
29 | O=C(Nc1ccc(C(F)(F)F)cc1)Nc1ccc2c(c1)[C@H]1C[C@@H](CC(=O)N3CCc4ccccc4C3)O[C@H](CO)[C@H]1O2 | inactive
30 | C[C@@H]1CN([C@H](C)CO)C(=O)Cc2cc(NS(C)(=O)=O)ccc2O[C@@H]1CN(C)Cc1ccc(C(F)(F)F)cc1 | inactive
31 | NC(=O)N1CCc2n[nH]c(C(=O)N3CCOCC3)c2C1 | inactive
32 | C[C@H](CO)N1C[C@H](C)[C@H](CN(C)S(=O)(=O)c2cn(C)cn2)Oc2ccc(NS(=O)(=O)c3ccccc3)cc2CC1=O | inactive
33 | COc1ccc(CN(C)C[C@H]2OCCCC[C@@H](C)Oc3ccc(NC(=O)Nc4ccc(C(F)(F)F)cc4)cc3C(=O)N([C@@H](C)CO)C[C@H]2C)cc1 | active
34 | C=C1C(=O)OC2CC3(C)CCCC(C)C3=CC12 (configuration not stated) | active
35 | Oc1cccc2ccccc12 | active
36 | C=CCn1c(=O)c2cnc(Nc3ccc(N4CCN(C)CC4)cc3)nc2n1-c1cccc(C(C)(C)O)n1 | inactive
37 | Nc1ncnc2c1ncn2[C@H]1C[C@H](O)[C@@H](CO)O1 | inactive
38 | C[C@H](O)c1nc(=O)c2ccccc2[nH]1 | inactive
39 | CC(C)=CCC1=C(O)C(=O)c2ccccc2C1=O | inactive
40 | CS(=O)(=O)CCNCc1nc(-c2ccc3ncnc(Nc4ccc(OCc5cccc(F)c5)c(Cl)c4)c3c2)cs1 | active
41 | C[C@@H]1CN([C@H](C)CO)C(=O)Cc2cc(NS(=O)(=O)c3cn(C)cn3)ccc2O[C@@H]1CN(C)Cc1ccc(C(=O)O)cc1 | inactive
42 | C[C@@H]1CCCCO[C@@H](CN(C)Cc2ccc3c(c2)OCO3)[C@@H](C)CN([C@H](C)CO)C(=O)c2cc(NC(=O)Nc3cccc4ccccc34)ccc2O1 | inactive
